Compound activity from PubChem.
Sampled rows, rich in hits. Any-hit rate of the full collection: about 6%.
D1 potentiator = enhances dopamine response at the human D1 receptor; P21728; HEK293 TREx D1 cells, calcium flux, dopamine EC20 potentiation; potentiation, % at 10 µM; 0.036% of 360,000 active; in the data active means potentiation above about 30%; further: 0% is about no effect
Target sequence (P21728 whole entry, looked up): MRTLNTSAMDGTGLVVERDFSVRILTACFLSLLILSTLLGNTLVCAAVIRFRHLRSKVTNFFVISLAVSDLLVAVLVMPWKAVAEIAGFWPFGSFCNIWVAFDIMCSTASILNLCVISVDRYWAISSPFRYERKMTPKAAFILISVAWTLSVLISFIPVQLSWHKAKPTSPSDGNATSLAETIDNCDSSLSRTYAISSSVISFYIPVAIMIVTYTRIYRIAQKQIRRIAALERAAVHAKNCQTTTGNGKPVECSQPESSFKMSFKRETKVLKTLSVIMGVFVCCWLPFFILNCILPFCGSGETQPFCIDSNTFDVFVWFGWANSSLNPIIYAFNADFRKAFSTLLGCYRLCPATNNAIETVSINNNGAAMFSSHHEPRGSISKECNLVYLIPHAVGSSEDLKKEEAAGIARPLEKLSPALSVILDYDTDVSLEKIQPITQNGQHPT
D1 antagonist = human D1 dopamine receptor antagonism | P21728 | HEK293 TREx D1 cells, calcium flux, dopamine EC80; hits give low values | activity change, negative = inhibition, % at 10 µM | 3.2% of 360,000 active | AID 504652; in the data active means activity change below about -30%; further: on the % scale 0 is the no-effect control and ±100 the full control effect
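Inducible Hek293 Trex D1 cells (tetracycline, overnight, 30 C). Calcium dye 30–90 min RT. Antagonist mode: EC80 dopamine added after 180 s compound read.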
DRD3 agonist = agonists of human D3 dopamine receptor | max activation, % | 0.58% of 410,000 active | D3R DiscoveRx beta-arrestin cells, luminescence, 90 min | P35462; in the data active means max activation above about 30%; further: 0% is about no effect
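Agonist-mode cell screen: cells plated at 1500/well and incubated overnight at 37 °C, then exposed to library compounds for 90 min at 37 °C. Detection reagent was added for 30–60 min at room temperature, and luminescence was read.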
DRD3 antagonist = antagonists of human D3 dopamine receptor. 2.5% of 360,000 active. P35462. AID 652054. max response, negative = inhibition, %. D3R cells, DiscoveRx beta-arrestin luminescence, antagonist mode; hits give low values; in the data active means max response below about -50%; inconclusive means no clear call, values can overlap the other calls; further: on the % scale 0 is the no-effect control and ±100 the full control effect
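Cells plated overnight at 1500 cells/well, then exposed to library compounds with dopamine controls for 90 minutes at 37 degrees C. DiscoveRx reagent added for 30–60 minutes at room temperature; luminescence read, quantitative HTS format.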
D1 agonist = agonists of human D1 dopamine receptor. activation, % at 2 µM. HEK293 T-REx D1 cells, calcium flux, agonist mode. P21728. 1% of 360,000 active; in the data active means activation above about 30%; further: 0% is about no effect
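Inducible HEK293 T-REx D1 cells, force-coupled to calcium signalling, were plated at 4000 cells/well with tetracycline and held overnight at 30 C. After no-wash calcium dye loading, compound-evoked calcium rise over 180 s flagged agonists.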
Chronic BCR inh = blocks chronic active B-cell receptor signaling; ABC-DLBCL IkBa-CBG/CBR reporter, luminescence ratio, 4 h; Potency, µM (top dose mostly 46.1 µM), for inactives: at the top dose activity change, negative = inhibition, usual class: inhibitors; 0.05% of 340,000 active; active means well fitted inhibition curve with a large enough effect in the signal ratio, with a control signal flat, not every such curve was filed as active; inconclusive means small, poorly fitted or top-dose-only effect, or effect the other way, or a change in a side signal; the % refers to the signal ratio;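 further: potency means the concentration at half of the fitted maximal effect; plate controls were basal doxycycline-induced cells for no effect and cells given 10 µM MG132 for full effect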
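Doxycycline induced both beetle luciferases in TMD8 lymphoma cells; IKK-driven degradation limits the IkappaBalpha-fused green signal, while red luminescence normalises for cell number and nonspecific effects. Compounds tested up to 46 uM, 4 hrs.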
Active calls of the source: *; ? = inconclusive; / = no result shown.

SMILES	D1 potentiator	D1 antagonist	DRD3 agonist	DRD3 antagonist	D1 agonist	Chronic BCR inh
CCOc1ccc(CNC(=O)c2cnc3sc(N4CCOCC4)nn3c2=O)cc1	-4	-61*	6	/	0	/
CCC(=O)N1CCc2cc(S(=O)(=O)CCC(=O)N3CCN(c4cccc(C)c4C)CC3)ccc21	1	10	-5	/	-1	/
CCOC(=O)c1c(S(=O)(=O)N2CCCC(C(=O)NCc3ccc(Cl)cc3)C2)c(C)n(C)c1C (configuration not stated)	3	-5	-18	/	0	19%
COc1ccc2nc(SCC(=O)N3CCN(c4ccc(F)cc4)CC3)c(C#N)cc2c1	-14	-15	-7	-58*	2	?
CCCNC(=O)CCC(NS(=O)(=O)c1ccc(C)cc1)C(=O)NCCC (configuration not stated)	-5	15	15	-56*	1	-2%
COc1cc(/C=C(/C#N)C(=O)NC(C)c2ccccc2)cc(OC)c1O (configuration not stated)	1	4	-9	-10	95*	-25%
Oc1ccc(Br)cc1C1C=C(c2ccc3c(c2)OCO3)NC(c2ccc(F)c(Br)c2)N1 (configuration not stated)	-3	-24	/	/	19	/
COc1ccc(CN2C3CCCC2CC(NC(=O)Nc2cccc(C)c2)C3)cc1 (configuration not stated)	-4	5	0	-78*	19	12%
Cc1ccsc1C(=O)C1CCCN(Cc2cc(F)ccc2-n2cccn2)C1 (configuration not stated)	-4	-18	-18	-62*	1	0%
Cc1cc(C(=O)Nc2ncn[nH]2)ccc1[N+](=O)[O-]	-4	2	34*	-10	4	-1%
COc1ccc(CNCC(O)COc2ccc(C(C)(C)c3ccccc3)cc2)cc1 (configuration not stated)	9	28	-19	5	33*	-16%
CC(=O)c1cccc(NC(=O)CN2C(=O)COc3ccc(Cl)cc32)c1	3	-12	-11	-94*	7	13%
COc1cc(C2CC(=O)Oc3c(C(CCN4CCN(c5ccccc5)CC4)c4ccc(N(C)C)cc4)c(OC)cc(OC)c32)cc(OC)c1OC (configuration not stated)	-1	-38*	-14	-103*	3	?
O=C(C1CCCN(S(=O)(=O)c2cccs2)C1)N1CCN(c2cccc(Cl)c2)CC1 (configuration not stated)	-1	-20	-7	/	6	/
Cc1cccc(N2CCN(C(=O)C3CCCN(S(=O)(=O)c4ccc5c(c4)oc(=O)n5C)C3)CC2)c1C (configuration not stated)	-2	-31*	18	/	4	/
COc1ccc(CC(=O)NCc2nnc(SCC(=O)c3ccc(OC)cc3)n2C)cc1	3	0	-6	24	0	0%
Oc1c(Cl)cc(Cl)cc1C1=NNC(c2ccc(Cl)cc2)C1 (configuration not stated)	4	-1	-22	-64*	1	-15%
O=C(CSc1nc2ccccc2[nH]1)N1c2ccccc2Sc2ccccc21	0	-14	-26	-9	1	9%
COc1ccc(N2C(=O)CC(Cc3ccccc3)C2=O)cc1 (configuration not stated)	2	-2	0	16	1	3%
O=C(CCC1CCCN(C(=O)c2ccoc2)C1)NCc1ccc(F)c(F)c1 (configuration not stated)	0	2	8	0	2	?
O=[N+]([O-])c1ccc(N2CCCCCC2)c([N+](=O)[O-])c1	-12	-53*	-4	-17	2	5%
O=C(Nc1ccc2snnc2c1)Nc1cccc2ccccc12	-7	-29	-3	-10	19	?
CCc1cccc2c1Sc1ccccc1CC2N1CCNCC1 (configuration not stated)	/	/	-24	-63*	/	/
CN(C)c1ccc(/C=C/c2cc[n+](C)cc2)cc1	-4	-16	-11	?	6	?
Fc1ccc(-c2ccc(CNCCSc3nnnn3-c3ccccc3)o2)cc1	2	7	-22	/	34*	/
N#CC1=C(Nc2ccccc2)SC=C(c2ccc(Cl)c(Cl)c2)N=C1N1CCOCC1	4	-60*	-1	-10	1	?
Cc1onc(-c2c(F)cccc2Cl)c1C(=O)NCc1ccccn1	4	-39*	-4	15	3	0%
COc1ccc(CCNC(=O)Cn2cc(C(=O)c3ccccc3)c(=O)c3ccc(C)nc32)cc1OC	1	7	-6	/	2	/
Cc1c(NS(=O)(=O)c2ccccc2)cc(C(C)C)c(O)c1S(=O)(=O)c1ccc(Cl)cc1	-5	12	-5	/	0	/
CC1(C(=O)Nc2ccc3c(c2)OCO3)Cc2c(-c3ccc4c(c3)OCO4)ccnc2O1 (configuration not stated)	/	/	-10	-24	/	/
